Records with an inconclusive call do not appear. Active and inactive are the calls of the source. The calls were made as follows, unless noted: active = hit-call score of the fitted dose curve at least 0.9, where 1 is the maximum; inactive = score below 0.9.

The values that follow come from PubChem BioAssay (EPA / NIEHS).

Assay [1] deals with Myc proto-oncogene protein (Homo sapiens) (UniProt P01106). The assay is described as follows: ATG_Myc_CIS: Attagene CIS-FACTORIAL HepG2 Assay for human Myelocytomatosis (Myc) Proto-Oncogene Transcription Factor (AID 2282990). The note with it: HepG2, Attagene cis-reporter transcription factor activity; actives raise or lower the signal. In outline: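 Read-out: fluorescent reporter mRNA fragments resolved by capillary electrophoresis after RT-PCR. Human HepG2 liver cells carried transfected cis-element reporter units and were dosed for 24 h. Gain or loss of signal fitted relative to DMSO baseline.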

Assay [2] can be described thus: ATG_NF_kB_CIS: Attagene CIS-FACTORIAL HepG2 Assay for human Nuclear Factor Kappa B (NF-kB) (AID 2282991). The note with it: HepG2 Attagene cis-factorial NF-kB reporter mRNA; actives raise or lower the signal. A digest of the protocol: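 Endogenous transcription factor activity in HepG2 was captured via cis-regulated reporter constructs; after 24 h dosing, reporter mRNA was reverse-transcribed, amplified, fluorescently labelled and sized by capillary electrophoresis, with activity fitted bidirectionally relative to DMSO.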

The nature of assay [3]: ATG_NRF2_ARE_CIS: Attagene CIS-FACTORIAL HepG2 Assay for human Nuclear Factor Erythroid 2 Related Factor 2 (NFR2) response to Antioxidant Response Elements (ARE) (AID 2282992).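 As to AC50: reporter mRNA level measured by RT-PCR and capillary electrophoresis fluorescence.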 The note with it: HepG2 Attagene ARE/NRF2 reporter, transcription factor activity; actives raise or lower the signal. In outline: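 Fluorescence intensity of reporter-specific cDNA fragments, separated by capillary electrophoresis, reflects mRNA induction in transfected HepG2 cells at 24 h. Activity is fitted bidirectionally, DMSO serving as baseline.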

A short description of assay [4]: ATG_Oct_MLP_CIS: Attagene CIS-FACTORIAL HepG2 Assay for human Octamer-Binding Transcription Factor (Oct) (AID 2282993). The note with it: HepG2 Attagene cis-factorial Oct reporter, mRNA; actives raise or lower the signal. A digest of the protocol:
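Read-out: reporter mRNA via RT-PCR plus capillary electrophoresis of 6-FAM-labelled fragments. Transiently transfected HepG2, 24 h exposure, endogenous TF activity on cis elements. Gain or loss of signal fitted relative to DMSO.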

The target in assay [5] is Cellular tumor antigen p53 (Homo sapiens) (UniProt P04637). The assay is described as follows: ATG_p53_CIS: Attagene CIS-FACTORIAL HepG2 Assay for human p53 Transcription Factor (AID 2282994). As to conditions: HepG2 p53 cis-element reporter, Attagene mRNA; actives raise or lower the signal. A digest of the protocol: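 Transiently transfected HepG2 (multiple cis reporter transcription units); exposure 24 h; reporter RNA via RT-PCR, 6-FAM extension, 2 h HpaI digest at 37 C, CE detection; DMSO baseline.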

Assay [6] in a line: BSK_3C_TissueFactor: BioMAP Diversity Plus: 3C Assay for Tissue Factor Biomarker Activity (AID 2282997). As to conditions: BioMAP 3C HUVEC, tissue factor biomarker readout; actives raise or lower the signal. A digest of the protocol:
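Cells used were primary human umbilical vein endothelial cells. They were dosed with chemical, and after 24 h Tissue Factor was quantified by ELISA. Curves were fitted bidirectionally with DMSO as baseline.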

Assay [7] is described as follows: BSK_3C_uPAR: BioMAP Diversity Plus: 3C Assay for Urokinase-type plasminogen activator receptor (uPAR) Biomarker Activity (AID 2282998). As to conditions: BioMAP 3C HUVEC, uPAR biomarker ELISA; actives raise or lower the signal. In outline: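 HUVEC primary cells; 24 h post-dose; uPAR by ELISA; gain or loss of signal fitted bidirectionally vs DMSO baseline.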
Assay [8] can be described thus: BSK_3C_VCAM1: BioMAP Diversity Plus: 3C Assay for Vascular cell adhesion molecule 1 (VCAM1) Biomarker Activity (AID 2282999). As to conditions: BioMAP 3C HUVEC, VCAM1 ELISA, cytokine-stimulated; actives raise or lower the signal. A digest of the protocol:
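HUVEC primary cells, 24 h compound exposure; VCAM-1 by ELISA; gain/loss of signal fitted bidirectionally vs DMSO baseline.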
A general note: An ELISA detects its analyte on a solid surface through an enzyme-linked reagent.

In assay [9] the target is human Peroxisome Proliferator-activated Receptor delta (PPARd), PPARD (gene 5467) (UniProt Q03181). The experiment in a line: ATG_PPARd_TRANS: Attagene TRANS-FACTORIAL HepG2 Assay for human Peroxisome Proliferator-activated Receptor delta (PPARd) (AID 2283002; active = hit-call score of the fitted dose curve at least 0.9, where 1 is the maximum). In outline: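 Read-out: reporter mRNA induction, quantified by fluorescent RT-PCR products resolved by capillary electrophoresis. Human HepG2 liver cells carried transiently transfected Gal4-UAS reporter constructs with chimeric NR-Gal4 fusions. Cells were dosed for 24 h; DMSO served as baseline.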

The target of assay [10] is human Retinoic Acid Receptor beta (RARb), RARB (gene 5915) (UniProt P10826). The assay is described as follows: ATG_RARb_TRANS: Attagene TRANS-FACTORIAL HepG2 Assay for human Retinoic Acid Receptor beta (AID 2283004; active = hit-call score of the fitted dose curve at least 0.9, where 1 is the maximum). In outline: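 HepG2, transient MRTU transfection, NR–Gal4 chimera, 24 h treatment; RT-PCR plus CE fluorescence detection of reporter mRNA; gain of signal vs DMSO.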

Assay [11] deals with Retinoic acid receptor alpha (Homo sapiens) (UniProt P10276). The assay is described as follows: ATG_RARa_TRANS: Attagene TRANS-FACTORIAL HepG2 Assay for human Retinoic Acid Receptor alpha (RARa) (AID 2283005; active = hit-call score of the fitted dose curve at least 0.9, where 1 is the maximum). A digest of the protocol:
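HepG2 transiently transfected with multiplex GAL4-UAS reporter units including a human RARa–GAL4 chimera; 24 h compound exposure. Reporter mRNA quantified by RT-PCR, 6-FAM labeling and capillary electrophoresis; gain of signal versus DMSO.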

A short description of assay [12]: BSK_3C_Proliferation: Cell Proliferation Assessment in the BioMAP Diversity Plus: 3C Assay (AID 2283006).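 As to AC50: potency may reflect either rise or fall in cell number versus DMSO.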 The note with it: primary human endothelial cells (HUVEC). In outline: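 Cells (human umbilical vein endothelial, sub-confluent) receive test chemical; after 48 h they are fixed in 10% trichloroacetic acid, stained with 0.1% SRB and read at 560 nm. Activity is referenced to DMSO, fitting increases and decreases.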

The target in assay [13] is Nuclear receptor subfamily 1 group I member 2 (Homo sapiens) (UniProt O75469). The experiment in a line: ATG_PXR_TRANS: Attagene TRANS-FACTORIAL HepG2 Assay for human Pregnane X Receptor (PXR) (AID 2283008; active = hit-call score of the fitted dose curve at least 0.9, where 1 is the maximum). In outline: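 Transient HepG2 transfectants carrying multiplexed reporter transcription units; PXR activity read through a Gal4 chimera. 24 h exposure. RT-PCR/CE fluorescence; upward curve fit referenced to DMSO.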

The target in assay [14] is human Retinoic Acid Receptor gamma (RARg), RARG (gene 5916) (UniProt P13631). The assay is described as follows: ATG_RARg_TRANS: Attagene TRANS-FACTORIAL HepG2 Assay for human Retinoic Acid Receptor gamma (RARg) (AID 2283009; active = hit-call score of the fitted dose curve at least 0.9, where 1 is the maximum). In outline:
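TRANS format measured activity of exogenous NR-GAL4 fusion (RARg) in transfected HepG2 liver cells after 24 h dosing. Induced reporter RNA was detected by RT-PCR/capillary electrophoresis fluorescence, analysed in the positive direction against DMSO.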

Assay [15] addresses human RAR-related Orphan Receptor gamma (RORg), RORC (gene 6097) (UniProt P51449). The assay is described as follows: ATG_RORg_TRANS: Attagene TRANS-FACTORIAL HepG2 Assay for human RAR-related Orphan Receptor gamma (RORg) (AID 2283011; active = hit-call score of the fitted dose curve at least 0.9, where 1 is the maximum). In outline: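 Activity is scored as increase in GAL4-UAS reporter mRNA over DMSO, detected by fluorescent RT-PCR and capillary electrophoresis in HepG2 cells transiently expressing a RORg-Gal4 chimera, 24 h after dosing.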

A short description of assay [16]: BSK_4H_Eotaxin3: BioMAP Diversity Plus: 4H Assay for Eotaxin 3 Biomarker Activity (AID 2283000).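 Also: CCL26 protein level quantified by ELISA in parallel with SRB cytotoxicity check.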 As to conditions: primary human endothelial cells (HUVEC); actives raise or lower the signal. In outline: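 Endothelial primary cells (human umbilical vein) exposed to compound for 24 h. ELISA detection of Eotaxin-3.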
Read-out in assay [17]: Intercellular Adhesion Molecule 1 (ICAM1), ICAM1 (gene 3383)
The experiment in a line: BSK_3C_ICAM1: BioMAP Diversity Plus: 3C Assay for Intercellular Adhesion Molecule 1 (ICAM1) Biomarker Activity (AID 2283003). As to conditions: primary human endothelial cells (HUVEC); actives raise or lower the signal. In outline: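 Chemicals are dosed onto primary human umbilical vein endothelium (3C system). After 24 h, ICAM-1 is measured by ELISA, and responses are fitted bidirectionally relative to DMSO.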

For assay [18], the target named is human Peroxisome Proliferator-activated Receptor alpha (PPARa), PPARA (gene 5465) (UniProt Q07869). The assay is described as follows: ATG_PPARa_TRANS: Attagene TRANS-FACTORIAL HepG2 Assay for human Peroxisome Proliferator-activated Receptor alpha (PPARa) (AID 2283001; active = hit-call score of the fitted dose curve at least 0.9, where 1 is the maximum). A digest of the protocol: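 HepG2, transient MRTU transfection, 24 h treatment. RT-PCR → FAM labelling → capillary electrophoresis. Fit vs DMSO, positive direction.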

Assay [19] has as its target human RAR-related Orphan Receptor beta (RORb), RORB (gene 6096) (UniProt Q92753). The experiment in a line: ATG_RORb_TRANS: Attagene TRANS-FACTORIAL HepG2 Assay for human RAR-related Orphan Receptor beta (RORb) (AID 2283010; active = hit-call score of the fitted dose curve at least 0.9, where 1 is the maximum). A digest of the protocol: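 Transfect HepG2 with multiple GAL4-UAS reporter transcription units; dose chemicals for 24 h; isolate RNA, reverse-transcribe and PCR-amplify reporter sequences; label, digest and resolve fragments by capillary electrophoresis; fit increases relative to DMSO.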

Chain of Myc proto-oncogene protein (Homo sapiens) (P01106 whole entry, looked up, the tested form may be a part): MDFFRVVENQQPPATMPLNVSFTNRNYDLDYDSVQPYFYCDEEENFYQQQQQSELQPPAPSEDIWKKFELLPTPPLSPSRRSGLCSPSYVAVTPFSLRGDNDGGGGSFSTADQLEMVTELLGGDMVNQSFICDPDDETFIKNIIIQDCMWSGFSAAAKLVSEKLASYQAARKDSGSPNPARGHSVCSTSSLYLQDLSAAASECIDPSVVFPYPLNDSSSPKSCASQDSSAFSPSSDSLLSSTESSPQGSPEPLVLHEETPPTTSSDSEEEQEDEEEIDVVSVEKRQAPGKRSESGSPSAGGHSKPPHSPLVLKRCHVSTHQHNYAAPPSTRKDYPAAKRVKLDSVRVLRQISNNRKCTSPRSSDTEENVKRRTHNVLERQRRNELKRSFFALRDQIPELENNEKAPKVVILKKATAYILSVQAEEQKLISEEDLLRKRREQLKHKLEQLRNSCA
Chain of human Peroxisome Proliferator-activated Receptor delta (PPARd), PPARD (gene 5467) (Q03181 whole entry, looked up, the tested form may be a part): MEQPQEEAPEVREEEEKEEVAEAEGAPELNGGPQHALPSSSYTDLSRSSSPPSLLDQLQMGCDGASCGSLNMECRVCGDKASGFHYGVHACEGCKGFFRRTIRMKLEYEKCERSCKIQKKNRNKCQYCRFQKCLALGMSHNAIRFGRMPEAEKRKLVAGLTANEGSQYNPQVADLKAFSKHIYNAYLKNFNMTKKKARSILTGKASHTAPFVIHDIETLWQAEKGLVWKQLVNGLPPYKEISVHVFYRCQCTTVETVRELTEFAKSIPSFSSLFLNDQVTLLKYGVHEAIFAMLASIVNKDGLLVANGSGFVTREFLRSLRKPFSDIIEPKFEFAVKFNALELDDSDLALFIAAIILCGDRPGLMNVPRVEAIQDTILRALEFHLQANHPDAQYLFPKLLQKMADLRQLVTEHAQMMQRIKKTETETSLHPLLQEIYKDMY
Chain of human Retinoic Acid Receptor beta (RARb), RARB (gene 5915) (P10826 whole entry, looked up, the tested form may be a part): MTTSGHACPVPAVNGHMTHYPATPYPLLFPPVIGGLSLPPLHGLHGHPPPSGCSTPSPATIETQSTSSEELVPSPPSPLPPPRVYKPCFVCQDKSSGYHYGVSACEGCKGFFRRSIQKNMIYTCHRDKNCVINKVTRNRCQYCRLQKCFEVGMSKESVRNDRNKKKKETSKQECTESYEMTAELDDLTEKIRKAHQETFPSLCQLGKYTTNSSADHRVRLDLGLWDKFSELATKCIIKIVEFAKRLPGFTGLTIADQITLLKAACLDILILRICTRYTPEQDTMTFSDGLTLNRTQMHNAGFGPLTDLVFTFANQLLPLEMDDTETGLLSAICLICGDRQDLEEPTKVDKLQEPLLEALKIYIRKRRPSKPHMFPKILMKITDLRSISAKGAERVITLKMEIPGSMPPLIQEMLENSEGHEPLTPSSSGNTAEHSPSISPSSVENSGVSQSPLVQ
Chain of Nuclear receptor subfamily 1 group I member 2 (Homo sapiens) (O75469 whole entry, looked up, the tested form may be a part): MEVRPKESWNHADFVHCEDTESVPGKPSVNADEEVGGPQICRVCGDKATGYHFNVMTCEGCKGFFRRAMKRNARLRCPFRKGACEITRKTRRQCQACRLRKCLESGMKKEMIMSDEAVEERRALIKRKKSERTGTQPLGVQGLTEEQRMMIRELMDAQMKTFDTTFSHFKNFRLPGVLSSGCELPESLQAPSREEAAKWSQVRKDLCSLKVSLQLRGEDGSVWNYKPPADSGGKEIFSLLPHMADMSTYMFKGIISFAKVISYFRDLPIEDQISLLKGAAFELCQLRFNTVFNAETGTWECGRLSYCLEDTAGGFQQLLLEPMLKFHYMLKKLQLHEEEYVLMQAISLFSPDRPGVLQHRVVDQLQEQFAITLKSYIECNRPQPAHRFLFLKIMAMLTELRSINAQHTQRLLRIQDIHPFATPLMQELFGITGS
Chain of human Retinoic Acid Receptor gamma (RARg), RARG (gene 5916) (P13631 whole entry, looked up, the tested form may be a part): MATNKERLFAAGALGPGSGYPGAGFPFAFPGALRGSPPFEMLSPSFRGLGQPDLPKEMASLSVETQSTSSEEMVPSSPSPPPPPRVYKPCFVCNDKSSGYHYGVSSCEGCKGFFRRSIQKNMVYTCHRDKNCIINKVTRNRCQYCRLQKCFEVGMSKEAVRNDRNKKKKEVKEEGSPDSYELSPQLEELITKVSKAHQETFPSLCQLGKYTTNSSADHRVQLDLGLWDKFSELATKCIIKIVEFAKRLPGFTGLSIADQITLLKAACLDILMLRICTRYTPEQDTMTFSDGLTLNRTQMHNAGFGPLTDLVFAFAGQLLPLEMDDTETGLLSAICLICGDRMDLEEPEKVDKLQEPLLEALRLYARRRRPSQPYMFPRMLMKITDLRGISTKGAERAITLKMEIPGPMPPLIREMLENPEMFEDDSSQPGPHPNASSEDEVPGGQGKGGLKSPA
Chain of Cellular tumor antigen p53 (Homo sapiens) (P04637 whole entry, looked up): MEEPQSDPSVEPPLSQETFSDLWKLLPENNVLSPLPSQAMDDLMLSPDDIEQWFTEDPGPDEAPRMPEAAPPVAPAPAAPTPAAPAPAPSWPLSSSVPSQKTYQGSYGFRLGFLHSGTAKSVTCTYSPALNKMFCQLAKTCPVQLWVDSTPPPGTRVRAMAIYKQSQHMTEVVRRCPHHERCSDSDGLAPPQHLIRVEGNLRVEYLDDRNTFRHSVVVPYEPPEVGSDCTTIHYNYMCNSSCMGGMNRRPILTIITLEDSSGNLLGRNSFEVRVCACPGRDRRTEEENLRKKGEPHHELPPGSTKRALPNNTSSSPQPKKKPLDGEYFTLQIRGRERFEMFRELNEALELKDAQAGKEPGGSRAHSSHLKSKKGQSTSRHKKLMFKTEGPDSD
Chain of human RAR-related Orphan Receptor gamma (RORg), RORC (gene 6097) (P51449 whole entry, looked up, the tested form may be a part): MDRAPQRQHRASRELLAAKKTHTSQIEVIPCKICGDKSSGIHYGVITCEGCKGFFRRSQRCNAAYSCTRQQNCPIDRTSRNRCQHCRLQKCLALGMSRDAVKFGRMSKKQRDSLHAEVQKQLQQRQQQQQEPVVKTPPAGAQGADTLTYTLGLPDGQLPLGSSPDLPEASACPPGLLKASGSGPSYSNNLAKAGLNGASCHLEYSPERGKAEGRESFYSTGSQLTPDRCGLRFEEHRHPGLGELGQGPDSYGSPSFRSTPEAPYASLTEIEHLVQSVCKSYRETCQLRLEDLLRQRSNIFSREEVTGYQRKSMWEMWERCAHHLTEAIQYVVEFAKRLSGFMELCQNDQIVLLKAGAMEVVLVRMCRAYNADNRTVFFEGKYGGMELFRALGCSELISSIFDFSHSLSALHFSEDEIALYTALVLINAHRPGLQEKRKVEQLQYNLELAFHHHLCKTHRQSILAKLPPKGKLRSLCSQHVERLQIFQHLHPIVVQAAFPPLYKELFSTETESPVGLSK
Chain of Retinoic acid receptor alpha (Homo sapiens) (P10276 whole entry, looked up, the tested form may be a part): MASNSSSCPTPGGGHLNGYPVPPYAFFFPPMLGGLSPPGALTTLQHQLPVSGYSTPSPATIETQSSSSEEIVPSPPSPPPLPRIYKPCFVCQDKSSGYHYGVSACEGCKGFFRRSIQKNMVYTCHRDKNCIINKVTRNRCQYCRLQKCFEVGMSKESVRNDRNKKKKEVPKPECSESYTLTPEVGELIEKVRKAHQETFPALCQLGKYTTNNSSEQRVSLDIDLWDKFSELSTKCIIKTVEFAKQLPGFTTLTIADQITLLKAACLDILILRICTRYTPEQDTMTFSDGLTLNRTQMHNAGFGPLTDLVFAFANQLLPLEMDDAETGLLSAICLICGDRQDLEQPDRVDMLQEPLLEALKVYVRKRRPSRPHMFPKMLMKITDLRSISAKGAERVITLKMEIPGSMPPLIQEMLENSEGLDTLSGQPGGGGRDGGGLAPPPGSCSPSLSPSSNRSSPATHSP
Chain of human Peroxisome Proliferator-activated Receptor alpha (PPARa), PPARA (gene 5465) (Q07869 whole entry, looked up): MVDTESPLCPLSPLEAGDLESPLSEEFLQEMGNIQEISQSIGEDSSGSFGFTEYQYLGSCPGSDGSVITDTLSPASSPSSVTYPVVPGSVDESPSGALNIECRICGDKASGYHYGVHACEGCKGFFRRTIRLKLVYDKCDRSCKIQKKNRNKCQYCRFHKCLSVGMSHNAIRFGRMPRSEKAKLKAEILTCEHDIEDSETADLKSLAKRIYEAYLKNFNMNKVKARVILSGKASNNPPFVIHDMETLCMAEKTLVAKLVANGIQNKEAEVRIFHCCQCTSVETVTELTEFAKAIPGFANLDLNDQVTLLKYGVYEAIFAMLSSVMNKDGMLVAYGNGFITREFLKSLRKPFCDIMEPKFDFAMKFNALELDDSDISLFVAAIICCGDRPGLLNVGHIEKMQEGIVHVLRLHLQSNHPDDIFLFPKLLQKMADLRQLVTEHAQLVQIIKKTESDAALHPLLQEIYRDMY
Chain of human RAR-related Orphan Receptor beta (RORb), RORB (gene 6096) (Q92753 whole entry, looked up, the tested form may be a part): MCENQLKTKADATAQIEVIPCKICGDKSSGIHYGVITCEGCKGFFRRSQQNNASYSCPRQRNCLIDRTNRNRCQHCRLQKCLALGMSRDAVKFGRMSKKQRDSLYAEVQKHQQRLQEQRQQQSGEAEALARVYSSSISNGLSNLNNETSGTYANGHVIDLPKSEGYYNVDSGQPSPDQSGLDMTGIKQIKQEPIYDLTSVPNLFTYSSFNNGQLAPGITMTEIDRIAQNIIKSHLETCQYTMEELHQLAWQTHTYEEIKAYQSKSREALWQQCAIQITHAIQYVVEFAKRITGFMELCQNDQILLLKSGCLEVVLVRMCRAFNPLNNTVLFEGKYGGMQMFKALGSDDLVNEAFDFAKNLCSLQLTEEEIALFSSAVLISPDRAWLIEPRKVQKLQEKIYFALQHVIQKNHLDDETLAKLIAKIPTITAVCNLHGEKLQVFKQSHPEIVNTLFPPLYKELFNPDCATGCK

As to `O=C1CCCCCN1`, the outcome in assay [1], in assay [2], in assay [3], in [4], in assay [5] and in [6] was inactive. The result in assay [7], in [8], in [9], in assay [10], in [11] and in assay [12] was inactive. In addition, the molecule was called inactive in assay [13], in [14] and in assay [15].
In the case of `CC(O)CN(CCN(CC(C)O)CC(C)O)CC(C)O` (stereo not drawn), the result in assay [1], in [2], in [3], in assay [4], in [5] and in [6] was inactive. Moreover, the result in [7], in [8], in [16], in [9], in [10] and in assay [12] was inactive. Moreover, the outcome in assay [13] and in assay [15] was inactive.
In general, AC50 refers to the midpoint of the concentration-response curve, whichever way the signal moves. For the molecule `CNCc1ccc(NC(=O)c2c[nH]c3c2C(=O)CCC3)cc1`, the molecule was called inactive in [1], in assay [2], in [4], in assay [5], in assay [6] and in [7]. Moreover, the outcome in assay [8], in [16], in [9], in [17], in [11] and in assay [12] was inactive. Besides, the molecule was classed as inactive in assay [14]. Moreover, the concentration at half-maximal activity (AC50) in assay [3] was 56.6 µM (active).
Turning to `O=c1[nH]c2ccc(S(=O)CCN3CCC(Cc4ccc(F)cc4)CC3)cc2o1` (stereo not drawn), the call in assay [1], in assay [5], in [6], in assay [7], in assay [8] and in assay [16] was inactive. Moreover, the call in assay [18], in assay [9], in [17], in assay [12] and in [14] was inactive. Further, the AC50 in assay [2] was 76.2 µM (active); in assay [3], 39.4 µM (active); in [4] it was 64.9 µM (active); in assay [13], 6.22 µM (active).
Turning to `C[C@](N)(Cc1ccc(O)c(O)c1)C(=O)O`, the molecule was called inactive in [1], in assay [2], in [3], in assay [4], in assay [5] and in assay [6]. In addition, the result in [7], in assay [8], in assay [16], in assay [9], in assay [17] and in [10] was inactive. For the same molecule, the result in assay [12] was inactive.
As for `CC[C@H]1OC(=O)[C@H](C)[C@@H](O[C@H]2C[C@@](C)(OC)[C@@H](O)[C@H](C)O2)[C@H](C)[C@@H](O[C@@H]2O[C@H](C)C[C@H](N(C)C)[C@H]2O)[C@](C)(O)C[C@@H](C)C(=O)[C@H](C)[C@@H](O)[C@]1(C)O`, the call in [1], in [2], in [3], in assay [4], in assay [5] and in assay [6] was inactive. Besides, the outcome in assay [7], in [8], in assay [16], in [11], in [12] and in assay [13] was inactive. Also, the call in assay [19] was inactive.
Turning to `COC(=O)c1c(Cl)c(Cl)c(C(=O)OC)c(Cl)c1Cl`, the molecule was classed as inactive in [1], in [2], in assay [3], in assay [4], in assay [5] and in [6]. In addition, the outcome in assay [7], in [8], in [16], in [9], in assay [17] and in assay [13] was inactive. For the same molecule, the call in assay [15] was inactive. Also, the AC50 in [12] is 14.6 µM (active).
